Assay outcomes as filed in PubChem BioAssay.
IMPase Li cell: membrane-permeable IMPase blocker, potentiated with lithium; CHO-M1 cells, IP1 TR-FRET (IP-One), carbachol + lithium; Potency, µM (series often up to 59.4 µM), without a hit: at the highest dose activity, negative = IMPase inhibition, most hits filed as inhibitors; 0.35% of 210,000 active; active = well fitted inhibition curve with a large enough effect; inconclusive = small, poorly fitted or top-dose-only effect; inactive = no such curve, though single readings can be large or run the other way;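 also: IP1 builds up when IMPase is blocked and the TR-FRET signal falls; potency is read from the fitted curve at half-maximal effect; plate controls were basal vehicle for no effect and high inhibitor control for full effect; nearly all actives have a fitted effect of over 50% in size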
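Test compounds were applied to CHO-M1 cells previously cultured for 16–30 h at 2000 per well. A small lithium amount accompanied them; after 30 min at 37C, IP1 was quantified by TR-FRET.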
ALDH1A1 inh: blocks purified human ALDH1A1 activity; 7.3% of 220,000 active; Potency, µM (doses to about 75.3 µM), for the others: top-dose activity, negative = inhibition, hits mostly inhibitors; P00352; AID 1030; Purified ALDH1A1, NADH fluorescence, propionaldehyde substrate;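 also: potency is read from the fitted curve at half-maximal effect; plate controls were no enzyme wells and a reference inhibitor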
Target sequence (P00352 whole entry, looked up): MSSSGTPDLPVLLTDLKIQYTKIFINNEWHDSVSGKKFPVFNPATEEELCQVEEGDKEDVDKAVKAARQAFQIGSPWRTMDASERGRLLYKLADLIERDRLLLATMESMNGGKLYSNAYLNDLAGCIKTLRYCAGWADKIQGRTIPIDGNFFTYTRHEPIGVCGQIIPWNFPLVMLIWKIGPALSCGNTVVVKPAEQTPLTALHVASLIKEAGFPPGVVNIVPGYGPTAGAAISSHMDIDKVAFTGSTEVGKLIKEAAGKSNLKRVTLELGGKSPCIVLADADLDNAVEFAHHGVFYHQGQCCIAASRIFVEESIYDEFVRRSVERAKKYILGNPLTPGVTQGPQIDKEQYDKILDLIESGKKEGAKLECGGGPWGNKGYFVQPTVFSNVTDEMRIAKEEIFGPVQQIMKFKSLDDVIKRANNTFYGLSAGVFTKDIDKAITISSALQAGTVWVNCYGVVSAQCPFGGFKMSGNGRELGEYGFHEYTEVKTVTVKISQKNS
PNC assembly inh: blocks assembly of the perinucleolar compartment. PC3M PTB-GFP, PNC prevalence imaging, 16 h; hits give low values. activity change (PNC), negative = inhibition, % at 10 µM. AID 2417. 3.1% of 140,000 active;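 active = readout at or below -70, meaning at least 70% loss of cells showing the perinucleolar compartment, a nuclear body marking cancer cells; inconclusive = readout between -30 and a set limit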;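 also: plate controls were DMSO wells for no effect and camptothecin positive control wells for full effect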
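Compounds are pinned in duplicate onto adhered PC3M cells stably expressing GFP-tagged PTB and incubated 16 h at 37 C. Cells are then fixed, nuclei stained with Hoechst, and PNC-positive cells counted.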
HPGD block: inhibitors of human 15-hydroxyprostaglandin dehydrogenase (HPGD); Potency, µM, for the others: at the top dose activity change, negative = inhibition, usual class: inhibitors; 4.3% of 150,000 active; P15428; purified HPGD, NADH fluorescence kinetic, PGE2 substrate; also: potency is read from the fitted curve at half-maximal effect
Target sequence (P15428 whole entry, looked up): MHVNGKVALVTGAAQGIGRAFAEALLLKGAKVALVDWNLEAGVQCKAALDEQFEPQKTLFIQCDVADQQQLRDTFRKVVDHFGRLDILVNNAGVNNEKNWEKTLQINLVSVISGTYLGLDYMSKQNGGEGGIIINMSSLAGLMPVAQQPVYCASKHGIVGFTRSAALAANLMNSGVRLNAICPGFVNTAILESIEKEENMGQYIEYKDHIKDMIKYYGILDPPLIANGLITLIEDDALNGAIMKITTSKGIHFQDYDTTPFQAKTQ
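NADH formation kinetics: reaction with 30 uM PGE2 and 1 mM NAD+ (final), 20 nM enzyme, Tris-HCl pH 8 with Tween 20, after 15 min compound preincubation at room temperature. Fluorescence change, last versus first of five reads.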
IMPase inh: cell-permeable inhibitors of inositol monophosphatase (IMPase) | inhibition (IP1 accumulation), % at 46.1 µM | P97697 | AID 901 | CHO-M1 cells, IP1 accumulation, HTRF TR-FRET ratio | 120,000 tested, under 10 active; active = well fitted curve in the direction sought with a large enough effect in the signal ratio, not every such curve was filed as active; inconclusive = small, poorly fitted or top-dose-only effect, or a change in a side signal; inactive = no such curve, though single readings can be large or run the other way; the % refers to the signal ratio;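 also: cells stimulated with carbachol in lithium chloride buffer; plate controls were DMSO basal wells for no effect and reference inhibitor wells for full effect; higher means more IMPase inhibition seen as more IP1 and lower FRET ratio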
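Cellular IMPase inhibition is scored as a rise in cytosolic IP1, detected by competitive TR-FRET between d2-labelled IP1 and a europium anti-IP1 antibody. M1-expressing CHO cells were stimulated with carbachol for 30 min at 37C, with lithium (50 mM LiCl) present in the buffer.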
* marks the source's active call; other numbers are inactive results; [ ] = remark or other dose. Sampled rows, rich in hits. Any-hit rate of the full collection: about 11%. Unless noted, calls follow the shape of the dose curve; as a rule, active = well fitted inhibition curve with a large enough effect (not every such curve was filed as active); inconclusive = small, poorly fitted or top-dose-only effect, or another doubt; inactive = no such curve, though single readings can be large or run the other way. Unless noted, % is scaled to controls: 0 for no effect and ±100 for the full control effect.

Results for Cc1nnc2n(Cc3ccccc3)c(=O)c3c4c(sc3n12)COC(C)(C)C4 ?
IMPase Li cell: 11.3%[38.3 µM]; ALDH1A1 inh: 12.6µM*; PNC assembly inh: 15.4; HPGD block: 15.8µM*; IMPase inh: 7.3

What do the screens show for `CCOc1cccc(/C(O)=C2/C(=O)C(=O)N(CCOC)C2c2ccco2)c1` (stereo not given)?
IMPase Li cell: 5.8%[38.3 µM]; ALDH1A1 inh: 25.1µM*; PNC assembly inh: 48.5; HPGD block: -22.2%; IMPase inh: -1.7

What do the screens show for `O=C(NCc1ccc2c(c1)OCO2)C1CCN(S(=O)(=O)c2cccs2)CC1`?
IMPase Li cell: -19.4%[38.3 µM]; ALDH1A1 inh: 0.316µM*; PNC assembly inh: 6.8; HPGD block: -11.3%; IMPase inh: -2.6

Results for COc1cc(C(c2sc3nc(C)nn3c2O)N2CC(C)CC(C)C2)cc(OC)c1OC (stereo not given) ?
IMPase Li cell: 11.2%; ALDH1A1 inh: 14.1µM*; PNC assembly inh: -2.9; HPGD block: -15.2%; IMPase inh: -25.6

Results for N#CC(C#N)=C(Nc1ccccc1)c1ccccc1 ?
IMPase Li cell: 0.1%; ALDH1A1 inh: inconclusive

Results for COC(=O)C1C(=O)C2=C(CC1C)NC(C)=C(C(=O)OC1CCCCC1)C2c1ccc(N(C)C)cc1 (stereo not given) ?
IMPase Li cell: 4.0%; ALDH1A1 inh: 8.91µM*; PNC assembly inh: -100.0*; HPGD block: -15.8%; IMPase inh: -6.5

Results for COC(=O)CNC(=O)[C@@]1(C)C=C[C@@H](Cc2ccccc2)N1C(C)=O ?
IMPase Li cell: 2.7%; ALDH1A1 inh: 22.4µM*; HPGD block: 10µM*

Results for Nc1nc(SC2c3cccc4cccc(c34)C2NS(=O)(=O)c2ccccc2)n[nH]1 (stereo not given) ?
IMPase Li cell: -0.7%; ALDH1A1 inh: 14.1µM*; PNC assembly inh: 45.8; HPGD block: -5.7%

Results for CN(C1CCCCC1)S(=O)(=O)Cc1ccccc1 ?
IMPase Li cell: 2.8%[38.3 µM]; ALDH1A1 inh: -95.5%; PNC assembly inh: 35.0; HPGD block: 17.8µM*; IMPase inh: 9.5

How did Cc1cc2c(ncn2C)c(NS(=O)(=O)c2ccccc2Cl)c1C do in these assays?
IMPase Li cell: 55.5%[38.3 µM]; ALDH1A1 inh: -2.3%; PNC assembly inh: -83.5*; HPGD block: -1.7%; IMPase inh: -2.8[1.84 µM]

Results for Cc1cccc(NS(=O)(=O)c2cccs2)c1 ?
IMPase Li cell: 32.8%[38.3 µM]; ALDH1A1 inh: 9.1%; PNC assembly inh: 12.0; HPGD block: 28.2µM*; IMPase inh: 3.1

How did CCN(CC)S(=O)(=O)c1ccc2c(c1)c(=O)c(C(=O)NCCCN(C)c1ccccc1)cn2C do in these assays?
IMPase Li cell: 22.3%[38.3 µM]; ALDH1A1 inh: 4.4%; PNC assembly inh: 55.2; HPGD block: -4.3%; IMPase inh: 8.9

How did CCOc1cc(Br)cc(C2NC(=O)c3c(sc4c3CCN(C)C4)N2)c1O (stereo not given) do in these assays?
IMPase inh: -7.6

How did CCCCN1C(=O)c2ccc(C(=O)NCCN3C(=O)S/C(=C\c4cccnc4)C3=O)cc2C1=O do in these assays?
IMPase Li cell: 4.7%; ALDH1A1 inh: 1.26µM*; PNC assembly inh: 48.3; HPGD block: -16.4%

How did Cc1ccc(CNC(=O)c2ccc3c(=O)[nH]c4c(C(=O)NCC5CCCO5)sc(=S)n4c3c2)cc1 (stereo not given) do in these assays?
IMPase Li cell: -10.8%; ALDH1A1 inh: inconclusive

How did O=C(Nc1ccc(O)cc1)C1CCCO1 (stereo not given) do in these assays?
IMPase Li cell: 0.2%[38.3 µM]; ALDH1A1 inh: 18.1%; PNC assembly inh: -27.0; HPGD block: -3.4%; IMPase inh: -4.8

How did CCn1c(Cc2ccc(OC)cc2)nnc1SCC(=O)Nc1cccc(C(=O)OC)c1 do in these assays?
IMPase Li cell: -7.9%; ALDH1A1 inh: -0.7%; PNC assembly inh: 449.1; HPGD block: -20.4%; IMPase inh: 1.0

What do the screens show for `COC(=O)c1sc(NC(=O)/C=C/c2ccc(C)o2)nc1C`?
IMPase Li cell: 1.0%; ALDH1A1 inh: inconclusive; PNC assembly inh: -19.3; HPGD block: 5.5%

Results for O=S(=O)(Oc1ccccc1N1CCCCC1)c1ccccc1 ?
ALDH1A1 inh: -0.9%

What do the screens show for `CC(=O)n1c2ccccc2c2c1c1ccccc1n2C`?
IMPase Li cell: -4.5%[38.3 µM]; ALDH1A1 inh: inconclusive; PNC assembly inh: 20.7; HPGD block: inconclusive; IMPase inh: -2.2

How did CCCCCCCCCCOC(=O)c1csc2nnsc12 do in these assays?
IMPase Li cell: 8.9%; ALDH1A1 inh: 4.0%; PNC assembly inh: -100.0*; HPGD block: -17.8%; IMPase inh: -4.9

How did Cc1nnc(NC(=O)CSc2nc(C(C)C)nc3ccccc23)s1 do in these assays?
IMPase Li cell: 7.94µM*; ALDH1A1 inh: 1.8%; PNC assembly inh: 22.0; HPGD block: -1.9%; IMPase inh: inconclusive

How did COc1ccc2[nH]cc(CCNc3ncncc3-c3ccoc3)c2c1 do in these assays?
IMPase Li cell: 20.8%; ALDH1A1 inh: -7.4%

What do the screens show for `COc1cccc(CC(NC(C)=O)C(=O)NC2CCN(c3nnnn3-c3ccccc3)CC2)c1OC` (stereo not given)?
IMPase Li cell: -4.1%; ALDH1A1 inh: inconclusive

Results for CCc1ccc(-c2ccc(C(=O)C(F)(F)F)[nH]2)cc1 ?
IMPase Li cell: -11.6%[38.3 µM]; ALDH1A1 inh: 13.4%; PNC assembly inh: inconclusive; HPGD block: -11.1%; IMPase inh: -3.4

Results for C/C(=N\OCC(=O)Nc1c(C)cc(C)cc1C)c1ccc2c(c1)OCCO2 ?
IMPase Li cell: 4.7%; ALDH1A1 inh: -2.9%; PNC assembly inh: 11.9; HPGD block: -15.0%; IMPase inh: 8.9

What do the screens show for `OCc1ccccc1N=c1ssnc1Cl`?
IMPase Li cell: 3.0%[38.3 µM]; ALDH1A1 inh: 0.891µM*; PNC assembly inh: -3.9; HPGD block: 6.31µM*; IMPase inh: 2.9

Results for CN(/N=C\c1ccccc1O)c1ccc2ccccc2n1 ?
IMPase Li cell: -11.0%; ALDH1A1 inh: 5.2%[13.5 µM]; HPGD block: -3.9%

How did CCOc1cc(N2CCCC2)ccc1[N+](=O)[O-] do in these assays?
IMPase Li cell: 9.7%; ALDH1A1 inh: -3.0%; PNC assembly inh: 4.0; HPGD block: -10.8%

What do the screens show for `CCNCc1nc2cc(Cl)ccc2c(=O)[nH]1`?
IMPase Li cell: 4.0%; ALDH1A1 inh: 2.7%

Results for Nc1scc2c(C(=O)N/N=C/c3ccc(Cl)cc3)nn(-c3ccccc3)c(=O)c12 ?
IMPase Li cell: 9.9%[38.3 µM]; ALDH1A1 inh: 10µM*; PNC assembly inh: inconclusive; HPGD block: 14.1µM*; IMPase inh: inconclusive

What do the screens show for `Cn1cc(C(=O)Nc2ccc(F)c(Cl)c2)cn1`?
IMPase Li cell: -4.0%; ALDH1A1 inh: 12.5%; PNC assembly inh: -23.4; HPGD block: -4.7%

How did O=C(NCCOC(=O)c1ccncc1)c1ccccc1 do in these assays?
IMPase Li cell: -14.2%[38.3 µM]; ALDH1A1 inh: 10.4%; PNC assembly inh: -5.6; HPGD block: -7.9%; IMPase inh: 3.2

How did Cc1ccc(Cl)cc1-n1c(CCC(=O)O)ccc1-c1cccs1 do in these assays?
IMPase inh: -8.3

What do the screens show for `O=C(/C=C/c1ccccn1)c1cc(Br)ccc1O`?
ALDH1A1 inh: 22.4µM*
